Results with a measured potency or affinity are listed apart. Unmarked numbers belong to inactive results.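 Rule for the calls: active = viability loss whose fitted half-maximal concentration is at most twice the top valid tested dose; inconclusive = flat curve with 30 to 70% loss, or poor fit; inactive = the rest.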
Test: HepG2 cell cytotoxicity, dose response, cytotoxicity control, ATP luminescence, cherry-pick, set 6 (AID 1053125);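 note: negative values mean loss of viability signal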
Settings: HepG2 viability, ATP luminescence (CellTiter-Glo), 72 h; series mostly up to 26 µM; activity change, negative = cytotoxicity: at the top concentration

For `Cc1noc(C)c1-c1ccc(C(=O)NCCc2ccccc2)c2occc12`, which “activity change, negative = cytotoxicity” value is on record?
The value was -14.3%.

Which “activity change, negative = cytotoxicity” value does the source give for `O=C(O)c1ccc(-c2ccc(/C=C3\NC(=O)N(Cc4ccc(Cl)cc4)C3=O)o2)cc1` here?
The value was 9.07%.

With `Cc1cccn2c(=O)c3cc(C(N)=S)c(=N)n(CCCOC(C)C)c3nc12` as the compound, how does the “activity change, negative = cytotoxicity” value read?
The value was -6.1%.

Which “activity change, negative = cytotoxicity” value does the source give for `CCC(=O)NCCCNc1nc2c(C)cccc2cc1C#N` here?
Its value is -13.7%.

For `CCN(CC)CCN1C2=C(C(=O)CC(C)(C)C2)C(c2cccc(F)c2)C2=C1CC(C)(C)CC2=O`, which “activity change, negative = cytotoxicity” value is on record?
Its value is -3.85%.

With `C=CCc1c(O)c(CC)cc2c(C)cc(=O)oc12` as the compound, how does the “activity change, negative = cytotoxicity” value read?
The value was -9.42%.

Which “activity change, negative = cytotoxicity” value does the source give for `N#C/C(=C\c1ccc(N2CCOCC2)o1)C(=O)NCCc1ccccc1` here?
The value was -9.69%.

Which “activity change, negative = cytotoxicity” value does the source give for `N=c1oc2cc(O)ccc2cc1C(=O)Nc1nc2ccccc2s1` here?
Its value is -0.66%.

For `CC1CC(C)CN(CCCNC(=O)CCC(=O)N2CC(C)Oc3ccccc32)C1` (configuration not stated), which “activity change, negative = cytotoxicity” value is on record?
Its value is -6.78%.

For `O=c1oc2c(CN3CCN(CCO)CC3)c(O)ccc2cc1-c1ccccn1`, which “activity change, negative = cytotoxicity” value is on record?
The value was -7.38%.

With `CCCn1c(=N)c(S(=O)(=O)c2ccccc2)cc2c(=O)n3ccccc3nc21` as the compound, how does the “activity change, negative = cytotoxicity” value read?
The value was -9.82%.

Which “activity change, negative = cytotoxicity” value does the source give for `CC(C)CCN(CCC(C)C)CC(O)Cn1c2ccccc2c(=O)c2ccccc21` (configuration not stated) here?
Its value is -16%.

Which “activity change, negative = cytotoxicity” value does the source give for `Cc1cc(-c2ccccc2)c2ccc(NC(=O)C(C)(C)C)nc2n1` here?
The value was -0.045%.

With `O=C(NCc1ccc(F)cc1)C1CCCN1C(=O)Nc1cccc(F)c1` (configuration not stated) as the compound, how does the “activity change, negative = cytotoxicity” value read?
Its value is -3.92%.

With `CCn1c(=N)c(S(=O)(=O)c2ccccc2)cc2c(=O)n3ccccc3nc21` as the compound, how does the “activity change, negative = cytotoxicity” value read?
The value was -12.9%.

For `CC(=O)OC[C@@H]1CN(Cc2ccccc2)C[C@H](n2cnc3c(N(C)C(C)C)ncnc32)O1`, which “activity change, negative = cytotoxicity” value is on record?
Its value is -6.77%.

With `O=C(NCc1nnnn1-c1ccc(Cl)cc1)C1CC(=O)N(c2ccc(F)cc2)C1` (configuration not stated) as the compound, how does the “activity change, negative = cytotoxicity” value read?
The value was -2.53%.

— PubChem BioAssay AID1053125 (Broad Institute, 2014)
